The structures appear in SMILES notation. Compounds without any hit were thinned out: in the full panel of roughly 79,000, 15% have a hit. A number with no mark means an inactive call. Activity calls are given as the source filed them. Rule as the data show it: active = growth inhibition above about 70%; inactive = the rest.

Assay [1] can be described thus: NCI Yeast Anticancer Drug Screen. Data for the rad50 strain (AID 155).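 Also: 0% = growth of vehicle-only cultures of the same strain.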 The note with it: S. cerevisiae rad50 strain growth inhibition; at 50.0 µM; hits give high values. Put shortly:
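Genetically altered yeast (DNA repair pathway); compound treatment; growth inhibition vs vehicle ctrl.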

Assay [2] in a line: NCI Yeast Anticancer Drug Screen. Data for the mec2-1 strain (AID 157). The conditions noted are these: S. cerevisiae mec2-1 strain, at 50.0 µM, hits give high values. Put shortly:
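Test agents were screened against the mec2-1 yeast strain, with defined DNA repair or cell cycle alteration. Growth was scored as inhibition against vehicle-only controls.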

The nature of assay [3]: NCI Yeast Anticancer Drug Screen. Data for the sgs1 mgt1 strain (AID 161).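 Also: 0% = growth of cultures given vehicle only.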 The conditions noted are these: S. cerevisiae sgs1 mgt1 strain, at 50.0 µM, hits give high values. In a few lines:
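Test agents were incubated with a DNA-repair-mutant yeast strain. Growth was then read and compared against vehicle-treated controls.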

Assay [4] is described as follows: NCI Yeast Anticancer Drug Screen. Data for the cln2 rad14 strain (AID 165).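 Also: 0% = growth equal to vehicle treated cultures.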 The conditions noted are these: S. cerevisiae cln2 rad14 strain, at 50.0 µM, hits give high values. In a few lines: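 Growth of compound-exposed yeast (cln2 rad14 genotype) measured and expressed as inhibition relative to vehicle.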
The nature of assay [5]: NCI Yeast Anticancer Drug Screen. Data for the bub3 strain (AID 167). The conditions noted are these: S. cerevisiae bub3 mutant strain, at 50.0 µM, hits give high values. Put shortly:
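Yeast carrying a defined mutation is treated with each compound, and growth is compared with that of vehicle-exposed cells to give inhibition.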

Assay [6] can be described thus: NCI Yeast Anticancer Drug Screen. Data for the mlh1 rad18 strain (AID 175). The conditions noted are these: S. cerevisiae mlh1 rad18 strain growth inhibition; at 50.0 µM; hits give high values. Put shortly: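 In this whole-cell yeast screen, a strain with altered DNA damage repair is challenged with compound, and its growth is measured against matched vehicle-treated controls.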

Regarding `CC(=O)c1ccccc1C(C)c1ccc(C)c2ccccc12` (centres undefined), the growth inhibition in assay [1] is -1.65%; in assay [2], 12.4%; in assay [3] it was 6.75%; in assay [4], -11.8%; in assay [5], 2.95%; in assay [6], 2.3%.
`C/C(=N/OC(=O)c1cccc2c(=O)c3ccccc3[nH]c12)[C@H]1CC[C@H]2[C@@H]3CCC4=C/C(=N/OC(=O)c5cccc6c(=O)c7ccccc7[nH]c56)CC[C@]4(C)[C@H]3CC[C@]12C`: the growth inhibition was 29.4% in assay [1]; 38% in assay [2]; 66.5% in assay [3]; 28.4% in assay [4]; 48.9% in assay [5]; 36.5% in assay [6].
Take `CCCCC(=CC(C)(C)C)CCCC`: the growth inhibition in assay [1] is 22.9%; in assay [2] it was -2.4%; in assay [3], -7.7%; in assay [4], 7.95%; in assay [5] it was 20.6%; in assay [6], 14.5%.
`C=C(C)[C@@H]1CC[C@]2(C)CC[C@]3(C)[C@H](CC[C@@H]4[C@@]5(C)CC[C@H](O)C(C)(C)[C@@H]5CC[C@]43C)[C@@H]12`: the growth inhibition in assay [1] was -2.75%; in assay [2], -4.95%; in assay [3], -11.3%; in assay [4], -10.4%; in assay [5], -6.05%; in assay [6] it was -11.3%.
As for `O=COC(Cc1ccccc1)c1ccc2c(c1)OCO2` (centres undefined), the growth inhibition in assay [1] is 32.2%; in assay [2], -5.2%; in assay [3], 1.6%; in assay [4] it was -7.2%; in assay [5] it was 30.6%; in assay [6] it was -3.05%.
For `O=C1COCCO1`, the growth inhibition in assay [1] was 2.45%; in assay [2], -8.55%; in assay [3] it was 6.45%; in assay [4], -14%; in assay [5] it was -6.55%; in assay [6] it was -19.5%.
For the molecule `CCOC(=O)COc1cc2c(cc1Cc1ccc3c(c1)OCO3)OCO2`, the growth inhibition in assay [1] is 0.6%; in assay [2] it was 1.95%; in assay [3] it was -0.7%; in assay [4], 5.65%; in assay [5], 16.2%; in assay [6] it was 0.95%.
`CN(C)c1ccc(/C=N/NC(=S)Nc2cccc3cccnc23)cc1`: the growth inhibition in assay [1] is 18.6%; in assay [2] it was -3.05%; in assay [3] it was 1.4%; in assay [4], 20.3%; in assay [5], 20.6%; in assay [6], -2.8%.
For `COc1cnc(NS(=O)(=O)c2ccc(N)cc2)nc1`, the growth inhibition was -12.2% in assay [1]; -9.8% in assay [2]; -9.45% in assay [3]; 10.2% in assay [4]; -10% in assay [5]; -7.2% in assay [6].
As to `CCOC(CCC#N)c1ccc(C)cc1` (centres undefined), the growth inhibition is 10.2% in assay [1]; 5.65% in assay [2]; 34.1% in assay [3]; 25.2% in assay [4]; 0.8% in assay [5]; 22.3% in assay [6].
For `NNC(=O)C(=O)NN`, the growth inhibition in assay [1] is -24%; in assay [2] it was -16.4%; in assay [3] it was -1.85%; in assay [4] it was -27.7%; in assay [5] it was -1.75%; in assay [6], -20.6%.
For `O=C(O)/C=C/C=C/c1ccc(Cl)cc1`, the growth inhibition in assay [1] is 7.25%; in assay [2] it was 23.4%; in assay [3], 4.3%; in assay [4] it was -14%; in assay [5], 10.4%; in assay [6] it was -1.95%.
Turning to `O=S(=O)(O)C(O)C(c1ccccc1)c1ccccc1` (centres undefined), the growth inhibition in assay [1] was -16.1%; in assay [2], -15.8%; in assay [3] it was -15.6%; in assay [4], -15.8%; in assay [5] it was -7.2%; in assay [6] it was -31.9%.
Take `O=C(Nc1ccc(Cl)cc1)OCC#CCOC(=O)Nc1ccc(Cl)cc1`: the growth inhibition in assay [1] was 5.8%; in assay [2], -2.75%; in assay [3], -6.3%; in assay [4] it was -2.05%; in assay [5] it was -0.35%; in assay [6] it was 2.1%.
Turning to `CC(C)(C)[Si](C)(C)OCCC1CC2(S(=O)(=O)C3=CC=C=C=C3)ON1CC2S(=O)(=O)c1ccccc1` (centres undefined), the growth inhibition was 6.8% in assay [1]; -6.2% in assay [2]; -1.45% in assay [3]; -23.9% in assay [4]; -20.4% in assay [5]; 17.1% in assay [6].
For `C1=C/CCC2OC2CC/C=C/CC/1` (centres undefined), the growth inhibition in assay [1] is -9.8%; in assay [2], -55.2%; in assay [3] it was -24.8%; in assay [4] it was 11.8%; in assay [5], -29.2%; in assay [6], -4.2%.
Regarding `CC(=O)CC(=O)Nc1cccc(C)c1C`, the growth inhibition in assay [1] is -8.1%; in assay [2], -15.2%; in assay [3] it was 15.3%; in assay [4], -1.7%; in assay [5] it was 9.3%; in assay [6], -5.6%.
On to `C(=NCCN=Cc1ccccc1)c1ccccc1`, for which the growth inhibition in assay [1] is -10.7%; in assay [2], -6.9%; in assay [3] it was -21.8%; in assay [4] it was 3.25%; in assay [5], -11.7%; in assay [6], -8.9%.
Regarding `COc1cc2oc(=O)ccc2cc1CC=C(C)C`, the growth inhibition was -16.1% in assay [1]; -26.2% in assay [2]; -4.1% in assay [3]; -6.35% in assay [4]; 2.95% in assay [5]; -21.8% in assay [6].
For `Cc1cc(CC#N)c(CC#N)cc1C`, the growth inhibition is 4.05% in assay [1]; -10.1% in assay [2]; -7% in assay [3]; 9.2% in assay [4]; -3.95% in assay [5]; 3.95% in assay [6].
`O=C(C1SCCCS1)N(O)c1ccccc1OCc1ccccc1`: the growth inhibition was -3.85% in assay [1]; -37.6% in assay [2]; -22.8% in assay [3]; -14.5% in assay [4]; 0.95% in assay [5]; -19.8% in assay [6].
Regarding `O=c1[nH]cc(CS)c(=O)[nH]1`, the growth inhibition in assay [1] is 28.4%; in assay [2] it was 0.85%; in assay [3], -7.95%; in assay [4] it was 34%; in assay [5], 51%; in assay [6] it was 14.5%.
On to `Cc1cc(C)c(S(=O)(=O)O)c(Cc2ccccc2)c1`, for which the growth inhibition is -14.4% in assay [1]; -10.6% in assay [2]; 31.5% in assay [3]; -11.6% in assay [4]; -3.35% in assay [5]; 0.45% in assay [6].
`CC12CCC(=O)C=C1CCC1C2CCC2(C)C(C(=O)Cn3c(=O)cc[nH]c3=O)CCC12` (centres undefined): the growth inhibition in assay [1] was 1.2%; in assay [2] it was -3.7%; in assay [3] it was -0.5%; in assay [4], 15.8%; in assay [5], -1.35%; in assay [6], 1.85%.
Turning to `CCOC(=O)CCCCCCC(=O)OCC`, the growth inhibition was 19.1% in assay [1]; 5.35% in assay [2]; 5.05% in assay [3]; 1.95% in assay [4]; 1.1% in assay [5]; 23.4% in assay [6].
As to `COc1cc(/C=C2\N=C(C)N(n3c(-c4ccccc4)nc4ccccc4c3=O)C2=O)cc(OC)c1OC`, the growth inhibition in assay [1] is -20.4%; in assay [2], 19.6%; in assay [3], 29.6%; in assay [4], 2.7%; in assay [5], 16.2%; in assay [6], 7.3%.
Consider `COc1cccc2c1C(=N)c1c(O)c3c(c(O)c1C2=O)C[C@@](O)(C(=O)CO)C[C@@H]3OC1CC(N)C(O)C(C)O1` (some centres undefined), for which the growth inhibition is 55.4% in assay [1]; 23.2% in assay [2]; -8.7% in assay [3]; 22.4% in assay [4]; -16.9% in assay [5]; -13.9% in assay [6].
Take `CN1C=C([N+](=O)[O-])C(N2CCOCC2)C1N1CCOCC1` (centres undefined): the growth inhibition in assay [1] is 3.1%; in assay [2] it was 0.65%; in assay [3], -3.5%; in assay [4], 3.1%; in assay [5] it was -26.6%; in assay [6] it was 20.9%.
As for `CC(=O)CC(=O)NCc1ccncc1`, the growth inhibition in assay [1] was -5.85%; in assay [2], 8.1%; in assay [3], 12.1%; in assay [4] it was -44.3%; in assay [5] it was 26.9%; in assay [6], -1.9%.
Regarding `COc1cccc(C2C3=C(COC3=O)Oc3cc4c(cc32)OCO4)c1` (centres undefined), the growth inhibition is -41.1% in assay [1]; -24.4% in assay [2]; -31.4% in assay [3]; -1.6% in assay [4]; -4.55% in assay [5]; -14.2% in assay [6].
As to `O=C(O)c1ccc(N=C=S)cc1O`, the growth inhibition is -1.95% in assay [1]; -8.75% in assay [2]; -2.1% in assay [3]; -12.8% in assay [4]; 3.8% in assay [5]; -1.8% in assay [6].
Consider `NC(=O)/C(N=Nc1ccccc1)=N\Nc1ccccc1`, for which the growth inhibition in assay [1] is 94.2% (active); in assay [2], 94.8% (active); in assay [3], 94.8% (active); in assay [4], 73.2% (active); in assay [5] it was 95.5% (active); in assay [6], 94.8% (active).
On to `BrC1CC1(c1ccccc1)c1ccccc1` (centres undefined), for which the growth inhibition in assay [1] is 0.1%; in assay [2], 0.35%; in assay [3], -3.5%; in assay [4], -6.4%; in assay [5], 3.65%; in assay [6] it was -0.3%.
For the molecule `COC(=O)/C=C/c1c(=O)c(C(=O)OC)cn2cnc3nc[nH]c3c12`, the growth inhibition in assay [1] was -14.5%; in assay [2] it was 2.35%; in assay [3] it was -20.6%; in assay [4] it was -13.3%; in assay [5] it was -5.9%; in assay [6] it was -5.8%.
Take `Oc1cccnc1I`: the growth inhibition is 24.4% in assay [1]; 3.1% in assay [2]; 18.5% in assay [3]; 19.5% in assay [4]; 18% in assay [5]; 10.2% in assay [6].
For the molecule `Cc1cc2nc3c(=O)[nH]c(=O)nc-3n(CCN(CCO)CCO)c2cc1Cl`, the growth inhibition in assay [1] is 58.9%; in assay [2], 7.95%; in assay [3], 48.3%; in assay [4], 14.8%; in assay [5] it was 1.55%; in assay [6] it was 17.8%.
With `CN(C)c1cc2c(cc1N(C)C)-c1ccccc1C2`, the growth inhibition in assay [1] is 9.85%; in assay [2], 6.5%; in assay [3], 13.9%; in assay [4] it was -0.2%; in assay [5] it was 10.1%; in assay [6] it was 28.9%.
On to `CC(C)C(Br)CCC1=CCC(Br)(Br)C1` (centres undefined), for which the growth inhibition is 79.1% (active) in assay [1]; 82.2% (active) in assay [2]; 88.5% (active) in assay [3]; 86.2% (active) in assay [4]; 84.7% (active) in assay [5]; 90.3% (active) in assay [6].
In the case of `Cc1ccc(O)cc1C(=O)O`, the growth inhibition in assay [1] was -32%; in assay [2], -14.7%; in assay [3] it was -0.95%; in assay [4] it was 8.05%; in assay [5], -3.75%; in assay [6] it was 5.4%.
